The values below come from PubChem BioAssay (NCATS).

A short description of assay [1]: qHTS profiling for inhibitors of Plasmodium falciparum (3D7) proliferation (AID 743322; call rule not given here;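 note: infected erythrocytes exposed to compound for 72 h before lysis; 100% = DMSO vehicle wells and 0% = 0.29 µM artemisinin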). As to conditions: P. falciparum 3D7 proliferation; at 28.7 µM (top of the series) unless noted. Put shortly:
(§1)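 Parasite DNA was quantified by SYBR Green I fluorescence (ex 485, em 535 nm) after overnight lysis in saponin/Triton buffer at room temperature. Cultures at 0.3% parasitemia and 2.5% hematocrit were first exposed to compound for 72 h at 37 C; signals were normalised to artemisinin (0.29 uM) and vehicle wells.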
(In general: In qHTS, concentration-response curves come from the screen itself.)

The nature of assay [2]: qHTS profiling for inhibitors of Plasmodium falciparum (DD2) proliferation (AID 743323; call rule not given here). As to conditions: lower = more inhibition; at 28.7 µM (top of the series) unless noted. Put shortly: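 Parasite DNA quantified by SYBR Green fluorescence (ex 485, em 535 nm) after saponin/Triton lysis and overnight dark incubation. Cultures: 0.3% parasitemia, 2.5% hematocrit, 72 h, 37 C; data scaled between DMSO and 0.29 uM artemisinin.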

Assay [3] in a line: qHTS profiling for inhibitors of Plasmodium falciparum (HB3) proliferation (AID 743324).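 Note: 100% = DMSO vehicle wells and 0% = artemisinin-treated control wells.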 As to conditions: Plasmodium falciparum HB3 blood-stage proliferation; at 28.7 µM (top of the series) unless noted. The method, boiled down:
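SYBR Green fluorescence (485 ex/535 em) of lysed cultures, incubated overnight at room temperature in the dark, quantifies parasite DNA. Infected erythrocytes at 0.3% parasitemia and 2.5% hematocrit were exposed 72 h; values normalized to DMSO and 0.29 uM artemisinin controls.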

A short description of assay [4]: qHTS profiling of the MIPE4 collection as inhibitors of Plasmodium falciparum (3D7) proliferation (AID 743344; call rule not given here;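 note: scaled between DMSO vehicle wells and 0.29 µM artemisinin as full inhibition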). As to conditions: P. falciparum 3D7 in erythrocytes, SYBR Green DNA fluorescence, 72 h; at 28.5 µM (top of the series) unless noted. Put shortly: as §1
The nature of assay [5]: qHTS profiling of the MIPE4 collection as inhibitors of Plasmodium falciparum (DD2) proliferation (AID 743345; call rule not given here). As to conditions: P. falciparum Dd2 in erythrocytes, SYBR Green DNA, 72 h; at 28.5 µM (top of the series) unless noted. Put shortly:
as §1

Assay [6] is described as follows: qHTS profiling of the MIPE4 collection as inhibitors of Plasmodium falciparum (DD2) proliferation (Rep 2) (AID 743346; call rule not given here). The conditions noted are these: P. falciparum Dd2 in erythrocytes, SYBR Green DNA, 72 h; at 28.5 µM (top of the series) unless noted. The method, boiled down: as §1
Assay [7] can be described thus: Cell Proliferation Assay Versus the ED40515 IL2 Dependent ATL cell lines (AID 1053195; calls by dose curve). As to conditions: ED40515 IL2-dependent ATL cells. The method, boiled down: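 CellTiter-Glo luminescence (15 min, RT) measured viability after 48 hours at 37C; cells were ED40515 +IL2, 1000/well, in phenol red-free RPMI with 5% FBS. Controls: DMSO and 9.2 uM bortezomib.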
Assay [8] can be described thus: High-throughput drug toxicity screening in the BPDCN cell line Gen2.2 (AID 1224824; call rule not given here;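 note: cells exposed to compounds for 48 h before reading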). The conditions noted are these: Gen2.2 BPDCN cells; at 45.8 µM (top of the series) unless noted. The method, boiled down: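 CellTiter-Glo luminescence after 48 h compound exposure of Gen2.2 cells; percent activity set with DMSO as 100% and bortezomib (9.2 uM final) as 0%. Cells seeded at 500 per well, RPMI + 10% FBS, 37 °C.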

Assay [9] in a line: High-throughput drug toxicity screening in the BPDCN cell line Cal-1 (AID 1224825; call rule not given here). The conditions noted are these: Cal-1 BPDCN cell viability, qHTS; at 45.8 µM (top of the series) unless noted. The method, boiled down: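 Percent activity derived from CellTiter-Glo luminescence, scaling DMSO to 100% and 9.2 uM final bortezomib to 0%. BPDCN Cal-1 cells (500/well, RPMI plus 10% FBS) incubated with compounds 48 hours at 37C before reading.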

A short description of assay [10]: qHTS assay for measurement of the activity of small molecule inhibitors on Zika virus induced Caspase-3 activity in human iPSC derived neural progenitor cells (hNPCs) (AID 1224857). Note: % of control where 0% means no effect; nearly all actives have a fitted effect of over 65% in size. The method, boiled down:
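In medium with heparin 2 ug/ml and cyclopamine 2 uM, hNPCs (350 cells/well) received compound for one hour and then Zika virus at 2 FFU/cell; caspase activity was measured by Caspase-Glo 3/7 luminescence 6 h post-infection.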

The nature of assay [11]: qHTS assay for measurement of the activity of small molecule inhibitors on Zika virus induced Caspase-3 activity in human astrocytoma cells (AID 1224859).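 Note: plate controls were ZIKV-infected untreated cells for no effect and uninfected cells for full effect.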 The method, boiled down:
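A cell-based luminescent caspase-3/7 assay used SNB-19 cells infected with ZIKV (2 FFU/cell) for 6 h following 1 h compound pretreatment.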

A short description of assay [12]: qHTS Screen of the MIPE 4.0 Collection Against Ewings Sarcoma (RDES) (AID 1259252). Note: nearly all actives have a fitted effect of over 35% in size. Note: potency is the fitted concentration of half-maximal effect. The method, boiled down: (§2)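 Cells plated in serum-containing RPMI (5% FBS) and treated with compound dilutions for 48 h. Readout luminescent viability; normalization relied on vehicle (no inhibition) and media-only columns (full inhibition).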
Assay [13] in a line: qHTS Screen of the MIPE 4.0 Collection Against Ewings Sarcoma (TC71) (AID 1259253). Note: nearly all actives have a fitted effect of over 40% in size. Note: potency is the fitted concentration of half-maximal effect. Put shortly:
as §2

Assay [14] can be described thus: qHTS Screen of the MIPE 4.0 Collection Against Ewings Sarcoma (EW8) (AID 1259255).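 For viability: 100% = DMSO-treated cells and 0% = medium-only wells without cells.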 Note: nearly all actives have a fitted effect of over 35% in size. Note: potency is the fitted concentration of half-maximal effect. Put shortly:
as §2

A short description of assay [15]: qHTS profiling of the MIPE4 collection as inhibitors of Plasmodium falciparum (HB3) proliferation (AID 743347; call rule not given here;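 note: plate controls were DMSO vehicle wells for no effect and artemisinin wells for full effect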). As to conditions: P. falciparum HB3 in erythrocytes, SYBR Green DNA, 72 h; at 28.5 µM (top of the series) unless noted. Put shortly: as §1
The nature of assay [16]: qHTS Screen of the MIPE 4.0 Collection Against Ewings Sarcoma (TC32) (AID 1259256).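 Note: 100% = DMSO-treated cells and 0% = medium-only wells without cells; nearly all actives have a fitted effect of over 45% in size.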 Put shortly:
as §2

Assay [17] in a line: qHTS assay to identify small molecule inhibitors of chordoma cells - UCH-1 (AID 1259355). Note: % is set by controls: 0 for no effect and ±100 for the full control effect; nearly all actives have a fitted effect of over 55% in size. Put shortly:
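800 cells/well, overnight attach; compounds pinned at 15 concs, then auranofin/camptothecin/doxorubicin/rubitecan/topotecan combo added; 48hr 37 C, 5% CO2; CellTiter-Glo, 30min RT, luminescence.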

Assay [18] in a line: Identifying Small Molecule Inhibitors of Pancreatic Cancer Stem Cells (A2780, Spheroid) (AID 1259357).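 Note: spheroids pre-formed over 14 days in stem cell medium on hydrogel; potency is the fitted concentration of half-maximal effect; compound exposure lasted 48 h before the ATP luminescence read.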 The conditions noted are these: Potency: A2780 spheroid viability. The method, boiled down:
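Spheroids grown 14 days in stem cell media on hydrogel-coated nonadherent plates; 2D lines seeded directly. Compounds added after 4 h attachment, 48 h at 37C, 5% CO2; CellTiter-Glo luminescence normalized to DMSO (no inhibition) and no-cell wells (full inhibition).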

Inconclusive results are not listed. Active and inactive are the calls of the source. Unless noted, calls come from the whole dose curve; as a rule, active = well fitted curve in the direction sought with a large enough effect; inconclusive = small, poorly fitted or top-dose-only effect, or another doubt; inactive = no such curve, though single readings can be large; an effect the other way counts as inactive or inconclusive.

With `Cc1cnc(Nc2ccc(OCCN3CCCC3)cc2)nc1Nc1cccc(S(=O)(=O)NC(C)(C)C)c1`, the remaining parasite growth % (stronger effect = lower value) in assay [1] turned out to be 1.03%. Also, the activity, percent of control in assay [2] is 52.4%. In assay [3], this compound showed a remaining proliferation (% of control), lower = more inhibition of 1.48%. The parasite growth, % of DMSO control in assay [4] came to 6.36%. Also, in [5], the parasite growth remaining, % of DMSO control (lower = more inhibition) came to 25.8%. In assay [6], the parasite growth, % of control (lower = inhibition) is 11%. In assay [7], the Potency is 20.9 µM (active). For the same compound, the cell viability, % of control (lower = more cytotoxic) in [8] came to 112%. This compound yielded a viability (% of control) in [9] of 72.4%. Also, the Potency result in assay [10], in assay [11], in assay [12], in assay [13] and in assay [14] was “inactive” in each case.
Compound `CCc1ccc(CCOc2ccc(CC3SC(=O)NC3=O)cc2)nc1` (stereo unspecified) showed a remaining parasite growth % (stronger effect = lower value) in assay [1] of 92%. Further, the activity, percent of control in [2] is 103%. Further, the remaining proliferation (% of control), lower = more inhibition in assay [3] came to 66.4%. The same compound came in with a parasite growth, % of DMSO control in [4] of 89.3%. For the same compound, the parasite growth remaining, % of DMSO control (lower = more inhibition) in assay [5] turned out to be 90.1%. The parasite growth, % of control (lower = inhibition) in assay [6] is 79.4%. This compound also showed a growth, % of control in assay [15] of 63.3%. Moreover, the results for the Potency in assay [7], in [12] and in assay [13] were 16.6 µM (active), 0.0148 µM (active) and 0.296 µM (active), respectively. Further, the cell viability, % of control (lower = more cytotoxic) in [8] came to 142%. In [9], the viability (% of control) was 100%. The Potency result in assay [10], in assay [11], in assay [14], in [16] and in assay [17] was “inactive” throughout.
In assay [1], `CS(=O)(=O)Oc1ccc2c(NC(N)=O)c(C(=O)c3ccc(Cl)cc3Cl)oc2c1` had a remaining parasite growth % (stronger effect = lower value) of 75.4%. The remaining proliferation (% of control), lower = more inhibition in assay [3] came to 94.7%. This compound also had a parasite growth, % of DMSO control in assay [4] of 49.8%. For the same compound, the parasite growth remaining, % of DMSO control (lower = more inhibition) in assay [5] was 82.7%. Also, in assay [6], the parasite growth, % of control (lower = inhibition) is 33.3%. The same compound yielded a growth, % of control in [15] of 13.6%. The Potency is 16.6 µM (active) in assay [7]; 11.8 µM (active) in assay [12]; 14.8 µM (active) in assay [13]; 23.5 µM (active) in [14]; 11.8 µM (active) in assay [18]. The cell viability, % of control (lower = more cytotoxic) in assay [8] amounted to 153%. The viability (% of control) in assay [9] was 13.2%. Also, the Potency entry in assay [10] and in assay [11] was “inactive” throughout.
